Reference: paper PMC5540273 (PLoS ONE, 2017)

How the values were obtained:
LKB1 = system: T1, LKB1
T1 construct: gene STK11

LOK = system: T2, LOK
T2 construct: gene STK10

MEK1 = system: T3, MEK1
T3 construct: gene MAP2K1

MEK2 = system: T4, MEK2
T4 construct: gene MAP2K2

MINK = system: T5, MINK
T5 construct: gene MINK1
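Note: kd values determined as follow-up on hits from a single-replicate KINOMEscan panel screen.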

## CCn1c(-c2nonc2N)nc2ccccc21 [SB-693162/GW549034]
LATS2
  Kd: 1800 nM
LRRK2
  Kd: > 10000 nM

## Nc1ncnc2c1ncn2-c1cccc2ccccc12 [SKF-97184]
LKB1
  Kd: > 10000 nM

## COc1cc2ncn(-c3cc(OCc4ccncc4Br)c(C(N)=O)s3)c2cc1OC [GW854278]
LOK
  Kd: 500 nM

## Cc1nnc(-c2ccc(C)c(-c3ccc(C(=O)O)cc3)c2)o1 [GW608005]
LOK
  Kd: > 10000 nM

## Cc1ccccc1COc1cc(-n2cnc3cc(Cl)ccc32)sc1C(N)=O [GW813349]
LRRK2
  Kd: > 10000 nM

## Nc1n[nH]c2nnc(-c3ccccc3)c(-c3ccccc3)c12 [GW554060]
LYN
  Kd: > 10000 nM

## CCS(=O)(=O)c1ccc(OC)c(Nc2ncc(-c3ccc(F)cc3)o2)c1.Cl [GW591947]
MAK
  Kd: > 10000 nM

## Cc1nnc(-c2ccc3ncn(-c4ccc(S(C)=O)cc4)c3c2)o1 (stereo not shown)
MAP4K2
  Kd: > 10000 nM

## CN1C(=O)C(Nc2cc(Cl)c(O)c(Cl)c2)=C(c2ccc(Cl)cc2)C1=O [SB-404321]
MAPKAPK2
  Kd: > 10000 nM

## CN1C(=O)C(Nc2ccccc2)=C(c2ccccc2)C1=O [SB-300079]
MAST1
  Kd: > 10000 nM

## Cc1cccc(-c2nc(Nc3ccc4c(cnn4C)c3)c3ccccc3n2)n1 [GW876731]
MAST1
  Kd: > 10000 nM
MKNK1
  Kd: > 10000 nM

## Cn1c(=O)c(F)c(Nc2ccc(I)cc2F)c2c(=O)n(OC[C@H](O)CO)cnc21
MEK1
  Kd: 34 nM
MEK2
  Kd: 200 nM

## COc1cc2nccc(Nc3cccc(Oc4ccccc4)c3)c2cc1OC.Cl [GW284543]
MEK1
  Kd: 100 nM
MEK2
  Kd: 270 nM

## O=C(Nc1ccc2c(c1)OCO2)NC1CCN(c2ccnc(NCc3ccc(F)cc3)n2)CC1 [GSK1379859]
MELK
  Kd: > 10000 nM

## COc1ccc(CNC(=O)NC2CCN(c3ccnc(Nc4ccc(F)cc4)n3)C2)cc1 (stereo not shown) [GSK1379706]
MINK
  Kd: > 10000 nM

## Nc1nc(-c2ccccc2F)c(-c2ccnc3ccccc23)s1 [GW560459]
MINK
  Kd: 1700 nM

## Nc1n[nH]c2ncc(-c3ccccc3)cc12 [SB-517081]
MKNK2
  Kd: 260 nM

## O=C(Nc1n[nH]c2nc(-c3ccccc3)c(Br)cc12)C1CC1 [SB-708998]
MST1R
  Kd: > 10000 nM

## COc1ccc(-c2cc3c(C)nc(N)nc3n([C@H]3CC[C@H](OCCO)CC3)c2=O)cn1
MTOR
  Kd: 3.3 nM

## COc1ccc(-c2cc3c(C)nc(N)nc3n([C@H]3CC[C@H](O)CC3)c2=O)cn1
MTOR
  Kd: 4.8 nM

## COc1cc2ncn(-c3cc(OCc4ccncc4)c(C(N)=O)s3)c2cc1OC [GSK336313]
MUSK
  Kd: > 10000 nM
